From PubChem BioAssay (EPA / NIEHS)
“And” between values parts separate entries of the source, which are not always exact repeats. Identical values can stand only once. Some compounds were tested as several samples or in several runs, with calls that do not always agree. The source made the active and inactive calls. Rule for the calls: active = hit-call score of the fitted dose curve at least 0.9, where 1 is the maximum; inactive = score below 0.9.

Key:
[1] = read-out: Monokine induced gamma interferon (MIG), CXCL9 (gene 4283); experiment: BSK_BE3C_MIG: BioMAP Diversity Plus: BE3C Assay for Monokine induced gamma interferon (MIG) Biomarker Activity (AID 2283035); conditions: primary human bronchial epithelial cells; actives raise or lower the signal
Outline: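 hu bronchial epithelial 1° cells, 24 h cpd; MIG by ELISA; bidirectional fit, DMSO = baseline.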

[2] = read-out: Transforming growth factor beta 1 (TGFb1), TGFB1 (gene 7040); experiment: BSK_BE3C_TGFb1: BioMAP Diversity Plus: BE3C Assay for Transforming growth factor beta 1 (TGFb1) Biomarker Activity (AID 2283036); conditions: primary human bronchial epithelial cells; actives raise or lower the signal
Outline: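 Bronchial epithelial primary cells are treated with test chemical, then TGF-b1 is quantified by ELISA after 24 hours. Values derive from bidirectional fitting against DMSO, with cytotoxicity checked by SRB staining in parallel cultures.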

[3] = read-out: Plasminogen activator inhibitor-1 (PAI1), SERPINE1 (gene 5054); experiment: BSK_BE3C_PAI1: BioMAP Diversity Plus: BE3C Assay for Plasminogen activator inhibitor-1 (PAI1) Biomarker Activity (AID 2283037); conditions: primary human bronchial epithelial cells; actives raise or lower the signal
Outline: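 Values derive from bidirectional fitting against DMSO baseline of PAI-1 levels, measured by ELISA in human bronchial epithelial cells 24 h after compound addition.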

[4] = read-out: urokinase plasminogen activator (uPA), PLAU (gene 5328); experiment: BSK_BE3C_uPA: BioMAP Diversity Plus: BE3C Assay for urokinase plasminogen activator (uPA) Biomarker Activity (AID 2283038); conditions: primary human bronchial epithelial cells; actives raise or lower the signal
Outline: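 Primary human bronchial epithelial cells, uPA measured by ELISA 24 h after dosing. Bidirectional change relative to DMSO; cytotoxicity checked in parallel cultures by sulforhodamine B total-protein staining.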

[5] = read-out: Urokinase-type plasminogen activator receptor (uPAR), PLAUR (gene 5329); experiment: BSK_BE3C_uPAR: BioMAP Diversity Plus: BE3C Assay for Urokinase-type plasminogen activator receptor (uPAR) Biomarker Activity (AID 2283039); conditions: primary human bronchial epithelial cells; actives raise or lower the signal
Outline: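 Steps: dose human primary bronchial epithelial cells, incubate 24 h, measure uPAR by ELISA, then fit gain- or loss-of-signal response bidirectionally relative to DMSO.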

[6] = read-out: Interleukin-6 (IL6), IL6 (gene 3569); experiment: BSK_CASM3C_IL6: BioMAP Diversity Plus: CASM3C Assay for Interleukin-6 (IL6) Biomarker Activity for (AID 2283040); conditions: primary human coronary artery smooth muscle cells; actives raise or lower the signal
[7] = read-out: Tissue plasminogen activator (tPA), PLAT (gene 5327); experiment: BSK_BE3C_tPA: BioMAP Diversity Plus: BE3C Assay for Tissue plasminogen activator (tPA) Biomarker Activity (AID 2283041); conditions: primary human bronchial epithelial cells; actives raise or lower the signal
Outline: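 Gain- or loss-of-signal in tPA, measured by ELISA, derived by bidirectional fitting against DMSO. Cells: human primary bronchial epithelial; read at 24 h after chemical dosing.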

[8] = read-out: Interleukin-8 (IL8), CXCL8 (gene 3576); experiment: BSK_CASM3C_IL8: BioMAP Diversity Plus: CASM3C Assay for Interleukin-8 (IL8) Biomarker Activity (AID 2283042); conditions: primary human coronary artery smooth muscle cells; actives raise or lower the signal;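 note: IL-8 protein level quantified by ELISA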
[9] = read-out: Human Leukocyte Antigen - DR isotype (HLADR), HLA-DRA (gene 3122); experiment: BSK_CASM3C_HLADR: BioMAP Diversity Plus: CASM3C Assay for Human Leukocyte Antigen - DR isotype (HLADR) Biomarker Activity (AID 2283043); conditions: primary human coronary artery smooth muscle cells; actives raise or lower the signal;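 note: cell-surface HLA-DR protein level quantified by ELISA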
[10] = read-out: Macrophage colony-stimulating factor (MCSF), CSF1 (gene 1435); experiment: BSK_CASM3C_MCSF: BioMAP Diversity Plus: CASM3C Assay for Macrophage colony-stimulating factor (MCSF) Biomarker Activity (AID 2283044); conditions: primary human coronary artery smooth muscle cells; actives raise or lower the signal;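 note: M-CSF protein amount quantified by ELISA after 24 h exposure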
[11] = read-out: Low-density lipoprotein receptor (LDLR), LDLR (gene 3949); experiment: BSK_CASM3C_LDLR: BioMAP Diversity Plus: CASM3C Assay for Low-density lipoprotein receptor (LDLR) Biomarker Activity (AID 2283045); conditions: primary human coronary artery smooth muscle cells; actives raise or lower the signal;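 note: LDLR protein level on the cell surface quantified by ELISA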
[12] = read-out: Monocyte Chemoattractant Protein-1 (MCP1), CCL2 (gene 6347); experiment: BSK_CASM3C_MCP1: BioMAP Diversity Plus: CASM3C Assay for Monocyte Chemoattractant Protein-1 (MCP1) Biomarker Activity (AID 2283046); conditions: primary human coronary artery smooth muscle cells; actives raise or lower the signal;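 note: MCP-1 level quantified by ELISA 24 h after dosing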
[13] = BSK_CASM3C_Proliferation: Cell Proliferation Assessment in the BioMAP Diversity Plus: CASM3C Assay (AID 2283047); conditions: primary human coronary artery smooth muscle cells;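 note: sulforhodamine B total protein stain as relative cell number at 560 nm; sub-confluent cells exposed 48 h before staining; fitted both ways against DMSO so gain or loss of cell number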
[14] = read-out: Monokine induced gamma interferon (MIG), CXCL9 (gene 4283); experiment: BSK_CASM3C_MIG: BioMAP Diversity Plus: CASM3C Assay for Monokine induced gamma interferon (MIG) Biomarker Activity (AID 2283048); conditions: primary human coronary artery smooth muscle cells; actives raise or lower the signal;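 note: MIG protein level measured by ELISA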
[15] = read-out: serum amyloid A (SAA), SAA1 (gene 6288); experiment: BSK_CASM3C_SAA: BioMAP Diversity Plus: CASM3C Assay for serum amyloid A (SAA) Biomarker Activity (AID 2283049); conditions: primary human coronary artery smooth muscle cells; actives raise or lower the signal;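 note: SAA protein level quantified by ELISA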
[16] = BSK_CASM3C_SRB: Viability Assessment in the BioMAP Diversity Plus: CASM3C Assay (AID 2283050); conditions: primary human coronary artery smooth muscle cells;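 note: total protein by SRB staining as cytotoxicity measure in parallel cultures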
[17] = read-out: Thrombomodulin, THBD (gene 7056); experiment: BSK_CASM3C_Thrombomodulin: BioMAP Diversity Plus: CASM3C Assay for Thrombomodulin Biomarker Activity (AID 2283051); conditions: primary human coronary artery smooth muscle cells; actives raise or lower the signal;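 note: thrombomodulin protein level measured by ELISA 24 h after dosing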
[18] = read-out: Tissue Factor, F3 (gene 2152); experiment: BSK_CASM3C_TissueFactor: BioMAP Diversity Plus: CASM3C Assay for Tissue Factor Biomarker Activity (AID 2283052); conditions: primary human coronary artery smooth muscle cells; actives raise or lower the signal;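 note: cell surface tissue factor protein level read by ELISA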
[19] = read-out: Urokinase-type plasminogen activator receptor (uPAR), PLAUR (gene 5329); experiment: BSK_CASM3C_uPAR: BioMAP Diversity Plus: CASM3C Assay for Urokinase-type plasminogen activator receptor (uPAR) Biomarker Activity (AID 2283054); conditions: primary human coronary artery smooth muscle cells; actives raise or lower the signal;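 note: cell-surface uPAR protein level quantified by ELISA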
[20] = read-out: Interferon-gamma inducible Protein 10 (IP10), CXCL10 (gene 3627); experiment: BSK_hDFCGF_IP10: BioMAP Diversity Plus: hDFCGF Assay for Interferon-gamma inducible Protein 10 (IP10) Biomarker Activity (AID 2283053); conditions: primary human foreskin fibroblasts; actives raise or lower the signal
Outline: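 Cells: human dermal foreskin fibroblasts. Exposure: 24 h post-dosing. Detection: IP-10 ELISA, with values expressed against DMSO controls and fitted in both directions.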

Measured: AC50

COc1cccc(-c2ccc(/C=C\CN3CCCCCC3)cc2Cl)c1
active: [1] 32.7 µM | [2] 25.8 µM | [4] 23.6 µM | [5] 25.2 µM | [7] 29.2 µM | [9] 29.5 µM | [10] 29.4 µM | [11] 4.74 µM | [13] 29.8 µM | [15] 32 µM | [16] 25 µM | [19] 25.9 µM
inactive: [3] | [6] | [8] | [12] | [14] | [17] | [18]

CCOc1cccc(-n2cc(C(=O)N3CCN(c4cc(C(=O)O)c5ccccc5c4)CC3)nc2-c2ccc(C)cc2)c1
active: [1] 32.6 µM | [2] 27.4 µM | [3] 19.2 µM | [4] 16.8 µM | [5] 15.7 µM | [6] 30.3 µM | [7] 9.89 µM | [9] 27 µM | [10] 19.2 µM | [12] 34.5 µM | [13] 30.4 µM | [14] 19.2 µM | [19] 31.1 µM
inactive: [8] | [11] | [15] | [16] | [17] | [18]

Cc1ccc(O)cc1
active: [19] 4.24 µM
not listed: [20]
inactive: all other assays above

Cn1c(=O)c2c(ncn2C)n(C)c1=O
inactive: all assays above

CCOCCOCCOCCO
inactive: all assays above

CC(=O)OC[C@H]1O[C@@](COC(C)=O)(O[C@H]2O[C@H](COC(C)=O)[C@@H](OC(C)=O)[C@H](OC(C)=O)[C@H]2OC(C)=O)[C@@H](OC(C)=O)[C@@H]1OC(C)=O
not listed: [20]
inactive: all other assays above

Cc1ccc(C)c(O)c1
not listed: [20]
inactive: all other assays above

O=c1n(CC2CO2)c(=O)n(CC2CO2)c(=O)n1CC1CO1 (configuration not stated)
active: [9] 15.3 µM | [13] 1.85 µM
not listed: [20]
inactive: all other assays above

Cn1cnc([N+](=O)[O-])c1Sc1ncnc2nc[nH]c12
active: [7] 6.7 µM | [9] 11.3 µM | [13] 10.2 µM and 12 µM and 4.25 µM
inactive: [1] | [2] | [3] | [4] | [5] | [6] | [7] | [8] | [9] | [10] | [11] | [12] | [14] | [15] | [16] | [17] | [18] | [19]

O=P(OC(CCl)CCl)(OC(CCl)CCl)OC(CCl)CCl
active: [13] 20 µM | [17] 15.7 µM
not listed: [20]
inactive: all other assays above

CC(C)=CCCC(C)CCO (configuration not stated)
not listed: [20]
inactive: all other assays above

Cn1c(=O)cc(Oc2ccc(F)cc2F)c2cnc(NCC(C)(C)O)nc21
active: [3] 9.04 µM | [6] 5.13 µM | [8] 3.16 µM | [9] 1.42 µM | [15] 3.97 µM | [20] 1.15 µM
inactive: all other assays above

Clc1nc(Cl)c(Cl)c(Cl)c1Cl
not listed: [20]
inactive: all other assays above

CC(C)=CCC/C(C)=C/CO
inactive: all assays above
